Common to all, as to assay: NCI-60 one-dose screen, 48 h (100 = growth as untreated, 0 = no growth, -100 = all killed)
Conditions in all cases: 10 µM

Experiment [1] deals with DU-145 prostate.
Experiment [2] deals with K-562 leukemia.
The subject of experiment [3] is MALME-3M melanoma.
Experiment [4] concerns MDA-MB-231 breast.
The subject of experiment [5] is RXF 393 renal.
For experiment [6], the system named is SF-268 CNS.
For experiment [7], the system named is SF-295 CNS.
Experiment [8] has as its system SF-539 CNS.
Experiment [9] has as its system UACC-257 melanoma.
Experiment [10] relates to M14 melanoma.
Experiment [11] relates to HCT-15 colon.
Experiment [12] relates to HT29 colon.
Experiment [13] concerns SNB-75 CNS.
Experiment [14] deals with SNB-19 CNS.
Experiment [15] relates to U251 CNS.
The test system of experiment [16] is PC-3 prostate.
Experiment [17] deals with SK-MEL-5 melanoma.
In experiment [18] the test system is UACC-62 melanoma.
Experiment [19] deals with LOX IMVI melanoma.
The subject of experiment [20] is SK-MEL-28 melanoma.

The source of these data is PubChem BioAssay (NCI).

Each structure is given as a SMILES string. Compounds without any hit were thinned out: in the full panel of roughly 83,000, 20% have a hit.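 Interpretation: 100, growth as untreated; towards 0, rising growth inhibition; 0, no net growth; 0 to -100, cell death. Compounds scoring below 10 were considered active.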 Unmarked numbers belong to inactive results. Activity calls are given as the source filed them.

Turning to `CCc1ccc(-c2nnc(COc3ccc(-c4nc5ccc(C)cc5[nH]4)cc3OC)o2)cc1`, the growth is 48.5% in experiment [1]; 33.1% in experiment [2]; 9.91% (active) in [3]; 9.26% (active) in experiment [4]; 24.4% in [5]; 55.6% in [6]. The growth in experiment [7] was 20%; in [8], -28.2% (active); in [9] it was 95.7%; in [10], 49.5%; in [11] it was 21.9%; in [12], 48.9%. Moreover, the growth is -50% (active) in [13]; 77.5% in experiment [14]; 25.5% in experiment [15]; 36.6% in experiment [16]; 15.3% in experiment [17]; 79.6% in experiment [18]. Further, the results for the growth in experiment [19] and in [20] were 48.2% and 77.4%, respectively.

As for `Cc1nc(Nc2nc3ccccc3o2)nc(-c2cccc([N+](=O)[O-])c2)c1C(=O)Nc1ccc(F)c(Cl)c1`, the growth is 18.6% in experiment [1]; 4.49% (active) in experiment [2]; 6.18% (active) in experiment [3]; -17.4% (active) in [4]; 29.4% in experiment [5]; 11.9% in experiment [6]. Also, the growth in [7] is -40.7% (active); in experiment [8], 25.7%; in experiment [9], -11.3% (active); in experiment [10], 15.6%; in experiment [11] it was 15.5%; in experiment [12] it was 6.31% (active). Also, the growth was 17.8% in experiment [13]; 11.7% in [14]; 3.14% (active) in experiment [15]; 6.84% (active) in experiment [16]; 0.624% (active) in [17]; 17.1% in experiment [18]. The growth is 0.0269% (active) in experiment [19] and 13.2% in experiment [20].

For `O=C1/C(=C/c2ccc(O)cc2O)N=C2SCCCN12`, the growth is 104% in [1]; 92.5% in experiment [2]; 101% in [3]; 104% in experiment [4]; 102% in [5]; 96.9% in experiment [6]. In addition, the growth in experiment [7] was 96.3%; in [8], 93.7%; in experiment [9], 102%; in experiment [10], 100%; in [11] it was 97.3%; in experiment [12], 93.9%. The growth was 96.2% in experiment [13]; 97% in experiment [14]; 99.2% in experiment [15]; 100% in experiment [16]; 99.7% in experiment [17]; 97.4% in experiment [18]. Besides, the growth was 102% in [19] and 98.4% in experiment [20].

For `Nc1nsc(C(=O)c2ccc(O)cc2)n1`, the growth was 105% in [1]; 107% in [2]; 109% in [3]; 90.4% in experiment [4]; 120% in experiment [5]; 101% in experiment [6]. The growth was 99.4% in experiment [7]; 92.9% in experiment [8]; 87% in experiment [9]; 105% in [10]; 102% in [11]; 106% in [12]. The growth in [13] was 101%; in experiment [14], 103%; in [15], 93.5%; in experiment [16], 76.1%; in [17], 97.9%; in experiment [18], 89%. Also, the growth is 89.3% in [19] and 100% in experiment [20].

`Oc1cc(O)c(Br)cc1Br`: the growth was 107% in experiment [1]; 97.5% in experiment [2]; 120% in experiment [3]; 112% in [4]; 110% in experiment [5]; 100% in experiment [6]. In addition, the growth in experiment [7] is 98.7%; in [8], 96.4%; in experiment [9] it was 102%; in experiment [10], 92.9%; in experiment [11], 101%; in experiment [12], 98.1%. Besides, the growth in experiment [13] is 95.7%; in [14] it was 102%; in [15], 99.7%; in [16], 87.9%; in experiment [17] it was 97.7%; in [18] it was 101%. Further, the growth in experiment [19] is 94%; in experiment [20], 111%.

In the case of `CCCCCCCCCCCCc1ccc(C(=O)/C=C/C(=O)O)cc1`, the growth is 89.8% in experiment [1]; -5.52% (active) in experiment [2]; 69.1% in experiment [3]; 29.4% in [4]; 80.8% in experiment [5]; 100% in experiment [6]. Moreover, the growth in experiment [7] was 80.2%; in experiment [8], 76.5%; in experiment [9], 96.1%; in experiment [10], 62.1%; in experiment [11], -19.4% (active); in experiment [12], 27.8%. The growth in experiment [13] was 74.5%; in [14] it was 94.4%; in [15] it was 80.1%; in experiment [16], 82.9%; in experiment [17], 92.1%; in experiment [18], -16.8% (active). Also, the growth was -62.4% (active) in [19] and 26.4% in experiment [20].

For the molecule `O=C(NC1CCN(Cc2ccccc2)CC1)c1cc(-c2ccncc2)nc2ccc(Cl)cc12`, the growth in experiment [1] was 33.2%; in experiment [2] it was 13.4%; in experiment [3], 56.9%; in [4], 42.3%; in [5], 37.8%; in [6], 24.4%. Also, the growth in [7] is 14.6%; in experiment [8] it was 16.4%; in experiment [9], -1.44% (active); in experiment [10] it was 16.1%; in [11], 24.2%; in experiment [12], 19.9%. Besides, the growth in experiment [13] was 68.7%; in [14] it was 24.8%; in experiment [15], 7.4% (active); in experiment [16], 33.9%; in [17], 16%; in experiment [18], 7.85% (active). For the same molecule, the growth in experiment [19] is 15.3%; in experiment [20] it was 46.5%.

With `C[N+]1(CC2CO2)CCCCCC1` (stereo not given), the growth in experiment [1] was 107%; in experiment [2], 119%; in [3] it was 95.8%; in [4], 116%; in [5] it was 103%; in [6], 104%. Further, the growth in experiment [7] is 103%; in experiment [8] it was 95.8%; in [9] it was 99.4%; in [10], 106%; in experiment [11], 94.9%; in experiment [12], 112%. Further, the growth was 92.9% in experiment [13]; 104% in experiment [14]; 107% in experiment [15]; 102% in experiment [16]; 98.1% in experiment [17]; 102% in experiment [18]. In addition, the growth is 105% in experiment [19] and 104% in experiment [20].
